Test results taken from PubChem BioAssay (NCATS).
Values without a mark were called inactive. Records with an inconclusive call do not appear. A call without a number means that no potency is given here. The source made the active and inactive calls. Unless noted, the call rests on the fitted dose curve; in most records, active means well fitted curve in the direction sought with a large enough effect; inconclusive means small, poorly fitted or top-dose-only effect, or another doubt; inactive means no such curve, though single readings can be large; an effect the other way counts as inactive or inconclusive.

How the values were obtained:
[1] = target: Glucocorticoid receptor (Homo sapiens) (UniProt P04150); test: GR-GFP Redistribution (AID 450;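 active means compounds whose dose series gives a full or clear partial fitted curve of increased nuclear translocation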; further: potency means the concentration at half of the fitted maximal effect); conditions: U2OS GR-GFP nuclear translocation, laser cytometry, 2 h
Chain of Glucocorticoid receptor (Homo sapiens) (P04150 whole entry, looked up, the tested form may be a part): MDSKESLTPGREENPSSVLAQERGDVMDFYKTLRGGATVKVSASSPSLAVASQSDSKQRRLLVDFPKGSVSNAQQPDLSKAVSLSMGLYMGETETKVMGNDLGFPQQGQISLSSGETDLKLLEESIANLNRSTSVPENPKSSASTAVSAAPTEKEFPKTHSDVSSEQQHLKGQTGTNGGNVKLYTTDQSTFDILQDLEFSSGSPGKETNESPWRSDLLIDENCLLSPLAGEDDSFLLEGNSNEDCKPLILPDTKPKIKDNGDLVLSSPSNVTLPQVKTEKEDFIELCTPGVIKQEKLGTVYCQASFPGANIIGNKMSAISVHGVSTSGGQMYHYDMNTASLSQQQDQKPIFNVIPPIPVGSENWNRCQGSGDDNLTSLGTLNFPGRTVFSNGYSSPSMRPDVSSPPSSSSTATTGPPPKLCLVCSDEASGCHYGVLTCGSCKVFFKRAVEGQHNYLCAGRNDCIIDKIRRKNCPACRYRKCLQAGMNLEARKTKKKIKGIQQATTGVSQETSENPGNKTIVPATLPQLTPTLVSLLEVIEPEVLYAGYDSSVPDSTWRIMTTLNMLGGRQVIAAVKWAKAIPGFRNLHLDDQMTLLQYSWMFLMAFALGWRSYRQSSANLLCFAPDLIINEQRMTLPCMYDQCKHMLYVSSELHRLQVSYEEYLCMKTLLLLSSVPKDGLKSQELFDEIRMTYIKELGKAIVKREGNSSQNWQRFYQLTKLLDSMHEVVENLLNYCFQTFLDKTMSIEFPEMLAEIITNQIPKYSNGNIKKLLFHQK

[2] = target: Glucocorticoid receptor (Homo sapiens) (UniProt P04150); test: GR-EFC Redistribution (AID 451; calls by dose curve; further: potency means the concentration at half of the fitted maximal effect); conditions: CHO-K1 GR-EFC translocation, beta-gal luminescence, 2 h
Procedure, shortened: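 CHO-K1 cells expressing nuclear EA and GR-ED fragments of b-gal; compounds titrated up to 46 uM final, 2 h at 37 C. GR nuclear translocation read as complemented b-gal luminescence after 1 h RT detection.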

[3] = target: Mitogen-activated protein kinase 10 (Mus musculus) (UniProt Q61831); test: JNK3 AlphaScreen Assay (AID 530; active means well fitted curve in either direction with a large enough effect, not every such curve was filed as active;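 further: kinase came from lysate of stimulated human HepG2 cells; signal reports phosphorylation of biotinylated GST-cJun 1-79 at Ser73 with 10 µM ATP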); conditions: JNK3 lysate, c-Jun phosphorylation; series mostly up to 57.1 µM
Procedure, shortened: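 Pre-activated (IL-1β/TNFα) JNK3 in HepG2 lysates phosphorylates biotin-GST-cJun(1-79), 10 uM ATP; anti-phospho-cJun(Ser73) AlphaScreen read at room temperature, pH 7.6 Tris buffer. Compounds pre-incubated 15 min as titrations.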

[4] = target: 3',5'-cyclic-AMP phosphodiesterase 4B (Homo sapiens) (UniProt Q07343); test: qHTS Assay for Inhibitors of PDE-IV (AID 607; active means well fitted activation curve with a large enough effect in the main read-out, with a control signal flat, not every such curve was filed as active); conditions: HEK293 ACTOne CNG channel cells, membrane potential fluorescence; series mostly up to 22.9 µM
Procedure, shortened: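 The readout is membrane depolarisation from a cAMP-sensing CNG channel, detected with a potential dye at ex 535/em 590. Cells were HEK293-derived (endogenous PDE-IV) at 1000 cells/well, titrated up to 22.9 uM final.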

[5] = target: Guanine nucleotide-binding protein G(i) subunit alpha-1 (Homo sapiens) (UniProt P63096); test: qHTS Assay for Inhibitors of RGS12 GoLoco Motif Activity (Green Fluorophore) (AID 879); conditions: Galphai1/FITC-RGS12 GoLoco peptide, fluorescence polarization; series mostly up to 57.1 µM;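 further: negative values mean loss of peptide binding seen as reduced polarization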
Chain of Guanine nucleotide-binding protein G(i) subunit alpha-1 (Homo sapiens) (P63096 whole entry, looked up): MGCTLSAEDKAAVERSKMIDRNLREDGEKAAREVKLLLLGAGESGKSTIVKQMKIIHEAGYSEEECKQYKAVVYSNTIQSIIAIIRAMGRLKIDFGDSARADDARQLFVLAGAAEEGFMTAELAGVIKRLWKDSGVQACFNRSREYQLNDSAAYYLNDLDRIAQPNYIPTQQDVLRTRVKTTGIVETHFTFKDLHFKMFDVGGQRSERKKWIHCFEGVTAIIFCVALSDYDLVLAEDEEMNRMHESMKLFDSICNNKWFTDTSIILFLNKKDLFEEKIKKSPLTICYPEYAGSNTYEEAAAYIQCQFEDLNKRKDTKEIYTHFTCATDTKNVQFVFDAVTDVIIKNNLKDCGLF
Procedure, shortened: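 Fluorescence polarization assay: 50 nM Gαi1 with 10 nM FITC-labeled RGS12 GoLoco peptide in 10 mM Tris pH 7.5, 150 mM NaCl, 0.1 mM GDP, 0.05% NP40, 10 min at room temperature with compound.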

[6] = target: Cytochrome P450 3A4 (Homo sapiens) (UniProt P08684); test: qHTS Assay for Activators of Cytochrome P450 3A4 (AID 885); conditions: recombinant CYP3A4, Luciferin-PPXE luminescence, 60 min; series mostly up to 57.1 µM; further: nearly all actives have a fitted effect of over 65% in size
Chain of Cytochrome P450 3A4 (Homo sapiens) (P08684 whole entry, looked up): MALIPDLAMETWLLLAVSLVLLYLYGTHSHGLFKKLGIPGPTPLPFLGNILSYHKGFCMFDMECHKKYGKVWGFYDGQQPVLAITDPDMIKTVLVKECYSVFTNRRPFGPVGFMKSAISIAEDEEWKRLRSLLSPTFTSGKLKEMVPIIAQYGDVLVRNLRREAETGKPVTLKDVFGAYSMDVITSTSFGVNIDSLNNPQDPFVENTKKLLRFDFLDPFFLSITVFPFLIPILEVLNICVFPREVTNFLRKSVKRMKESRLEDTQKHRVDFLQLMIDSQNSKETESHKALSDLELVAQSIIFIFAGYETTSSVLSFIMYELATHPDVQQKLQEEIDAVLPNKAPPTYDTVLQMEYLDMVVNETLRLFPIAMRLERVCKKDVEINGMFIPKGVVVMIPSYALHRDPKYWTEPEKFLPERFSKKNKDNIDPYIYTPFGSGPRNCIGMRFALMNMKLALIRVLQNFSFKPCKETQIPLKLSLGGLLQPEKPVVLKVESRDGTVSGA
Procedure, shortened: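 Steps: enzyme/substrate mix dispensed; compound added, 10 min RT; NADPH regeneration solution added, 60 min RT; luciferin detection buffer stops reaction; 20 min later luminescence measured.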

[7] = qHTS Assay for Identification of Small Molecule Antagonists for NFkB Signaling Pathway (AID 895; active means well fitted inhibition curve with a large enough effect in the signal ratio, with a control signal flat, not every such curve was filed as active; the % refers to the signal ratio; further: potency means the concentration at half of the fitted maximal effect); conditions: NFkB beta-lactamase reporter cells, FRET ratio 460/530; series mostly up to 38.3 µM
Procedure, shortened: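 ME-180 NFkB-bla cells (beta-lactamase under NFkB response element), plated overnight, treated with compound then 10 pM TNF alpha (about EC50) for 5 hrs at 37 C. LiveBLAzer FRET read at 460/530 nm emission, 405 nm excitation.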

[8] = qHTS Assay for Identification of Small Molecule Agonists for Thrombopoietin (TPO) Signaling Pathway (AID 917); conditions: TPO signaling pathway reporter cells, agonist qHTS; series mostly up to 38.5 µM
Procedure, shortened: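 Reporter: GpIIb promoter–luciferase in murine Ba/F3 expressing human TPO receptor. Pre-starved of IL-3 overnight; compounds with 26 pM TPO, 24 hrs, 37 C/5% CO2; luminescence read.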

[9] = target: Pyruvate kinase (Leishmania mexicana) (UniProt Q27686); test: qHTS Validation Assay for Inhibitors of Leishmania Mexicana Pyruvate Kinase (AID 945); conditions: purified L. mexicana pyruvate kinase, enzyme activity, E451W mutant enzyme; series mostly up to 57.5 µM
Procedure, shortened: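 Substrate mix (0.5 mM PEP, 0.1 mM ADP, 7 mM MgCl2, 50 mM KCl, pH 7.2 imidazole) received compound by pin tool, then 0.2 nM LmPYK E451W. After 1 h at room temperature, PKLight was added and luminescence measured.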

[10] = target: Pyruvate kinase PKM (Homo sapiens) (UniProt P14618); test: qHTS Assay for Activators of Human Muscle Pyruvate Kinase (AID 954; active means well fitted curve in the direction sought with a large enough effect, not every such curve was filed as active); conditions: purified human muscle pyruvate kinase, luciferase-coupled luminescence, 1 h; series mostly up to 57.5 µM
Chain of Pyruvate kinase PKM (Homo sapiens) (P14618 whole entry, looked up): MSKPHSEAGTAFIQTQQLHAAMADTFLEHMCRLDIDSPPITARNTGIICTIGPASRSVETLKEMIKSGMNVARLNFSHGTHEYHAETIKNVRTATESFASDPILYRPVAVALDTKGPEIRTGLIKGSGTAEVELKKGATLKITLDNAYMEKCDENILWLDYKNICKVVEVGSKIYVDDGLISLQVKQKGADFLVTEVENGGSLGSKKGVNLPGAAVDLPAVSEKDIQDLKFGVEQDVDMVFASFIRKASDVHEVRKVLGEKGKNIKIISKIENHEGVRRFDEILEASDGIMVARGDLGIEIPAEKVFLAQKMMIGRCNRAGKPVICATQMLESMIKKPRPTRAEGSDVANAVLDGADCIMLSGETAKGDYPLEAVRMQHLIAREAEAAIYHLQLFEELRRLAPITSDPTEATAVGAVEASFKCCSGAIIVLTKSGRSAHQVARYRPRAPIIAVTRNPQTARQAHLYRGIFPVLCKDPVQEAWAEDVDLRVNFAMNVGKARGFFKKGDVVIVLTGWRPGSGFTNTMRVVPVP
Procedure, shortened: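 Reaction: 0.1 nM purified PKM2 with 0.5 mM phosphoenolpyruvate and 0.1 mM ADP, room temperature, 1 h. Readout: luciferase-based ATP luminescence after stop reagent. Activators judged against a 0.3 nM enzyme column.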

[11] = target: Alpha-galactosidase A (Homo sapiens) (UniProt P06280); test: Counterscreen for Glucocerebrosidase Inhibitors: qHTS Assay for Human alpha-Galactosidase at pH 4.5 (AID 992); conditions: purified enzyme, fluorogenic substrate; series mostly up to 76.9 µM
Chain of Alpha-galactosidase A (Homo sapiens) (P06280 whole entry, looked up): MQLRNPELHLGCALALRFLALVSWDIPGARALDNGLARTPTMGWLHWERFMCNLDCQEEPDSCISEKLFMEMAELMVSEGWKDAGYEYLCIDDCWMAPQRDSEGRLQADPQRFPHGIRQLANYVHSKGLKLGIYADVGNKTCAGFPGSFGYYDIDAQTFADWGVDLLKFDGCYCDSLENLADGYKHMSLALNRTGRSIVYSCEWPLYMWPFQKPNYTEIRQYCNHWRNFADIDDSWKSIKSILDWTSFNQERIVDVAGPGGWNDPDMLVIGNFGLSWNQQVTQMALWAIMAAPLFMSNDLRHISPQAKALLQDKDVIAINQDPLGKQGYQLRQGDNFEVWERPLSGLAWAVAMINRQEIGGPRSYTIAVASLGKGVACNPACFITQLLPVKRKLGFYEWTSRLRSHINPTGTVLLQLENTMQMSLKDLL
Procedure, shortened: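 Concentration-response curves (0.7 nM to 77 uM final) were modeled with the Hill equation to give AC50. Reactions: 2 nM enzyme, 80 uM fluorogenic alpha-galactoside, pH 4.5 citric acid buffer, 20 min, room temperature.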

[12] = target: alpha-glucosidase (Oryza sativa, rice) (UniProt Q653V4); test: Counterscreen for Glucocerebrosidase Inhibitors: qHTS Assay for Rice alpha-Glucosidase at pH 5.0 (AID 997); conditions: rice alpha-glucosidase enzyme activity; series mostly up to 76.9 µM
Procedure, shortened: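 Rice alpha-glucosidase (4 nM final) with 400 uM 4-methylumbelliferyl-alpha-D-glucopyranoside in citrate buffer pH 5.0, 20 min at room temperature, stopped at pH 10; fluorescence 365/440 nm, compounds 0.7 nM–77 uM, AC50 from Hill fits.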

[13] = target: DNA repair nuclease/redox regulator APEX1 (Homo sapiens) (UniProt P27695); test: qHTS Validation Assay for Inhibitors of the Human Apurinic/apyrimidinic Endonuclease 1 (APE1) (AID 1705; further: potency means the concentration at half of the fitted maximal effect); conditions: purified APE1 endonuclease activity, fluorescence, titration; series mostly up to 57.1 µM
Chain of DNA repair nuclease/redox regulator APEX1 (Homo sapiens) (P27695 whole entry, looked up): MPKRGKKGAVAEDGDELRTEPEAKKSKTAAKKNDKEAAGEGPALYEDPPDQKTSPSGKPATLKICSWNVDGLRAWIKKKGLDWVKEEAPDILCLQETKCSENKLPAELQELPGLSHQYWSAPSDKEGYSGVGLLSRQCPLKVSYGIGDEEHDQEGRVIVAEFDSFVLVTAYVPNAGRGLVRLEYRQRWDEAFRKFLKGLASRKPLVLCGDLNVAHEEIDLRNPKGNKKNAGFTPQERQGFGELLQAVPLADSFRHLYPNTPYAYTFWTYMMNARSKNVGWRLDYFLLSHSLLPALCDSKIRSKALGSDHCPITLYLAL
Procedure, shortened: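 Activity read as rising fluorescence (598 nm emission, 525 nm excitation) from incision of a TAMRA/BHQ-2 duplex carrying a THF abasic site (50 nM). Compound and enzyme sat 15 min at RT before substrate start; signal change between first and third 60-s reads.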

[14] = qHTS for differential inhibitors of proliferation of Plasmodium falciparum line 7G8 (AID 1815); conditions: Plasmodium falciparum 7G8 proliferation inhibition; series mostly up to 28.7 µM;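 further: potency means the concentration at half of the fitted maximal effect; parasite growth measured after three days of incubation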
[15] = qHTS for differential inhibitors of proliferation of Plasmodium falciparum line GB4 (AID 1816); conditions: Potency: Plasmodium falciparum GB4 proliferation inhibition; series mostly up to 28.7 µM;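 further: potency means the concentration at half of the fitted maximal effect; parasite growth measured after 72 h incubation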
[16] = qHTS for differential inhibitors of proliferation of Plasmodium falciparum line 3D7 (AID 1876); further: potency means the concentration at half of the fitted maximal effect; conditions: P. falciparum 3D7 proliferation inhibition; series mostly up to 28.7 µM
[17] = qHTS for differential inhibitors of proliferation of Plasmodium falciparum line Dd2 (AID 1882); conditions: Potency: Plasmodium falciparum Dd2 proliferation inhibition; series mostly up to 28.7 µM; further: nearly all actives have a fitted effect of over 65% in size
Procedure, shortened: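 Dd2-infected erythrocytes (0.3% parasitemia, 2.5% hematocrit final) incubated with compound 72 h at 37 C, 5% CO2; lysed with saponin/Triton buffer containing SYBR Green I, incubated overnight in the dark, then read by fluorescence (485/535 nm). Normalized to 0.29 uM artemisinin and DMSO.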

[18] = qHTS for differential inhibitors of proliferation of Plasmodium falciparum line W2 (AID 1883); conditions: Potency: Plasmodium falciparum W2 proliferation inhibition; series mostly up to 28.7 µM;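 further: potency means the concentration at half of the fitted maximal effect; parasites grown with compound for 72 h before lysis and staining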
[19] = qHTS for differential inhibitors of proliferation of Plasmodium falciparum line HB3 (AID 1886); conditions: Potency: Plasmodium falciparum HB3 proliferation inhibition; series mostly up to 28.7 µM;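 further: potency means the concentration at half of the fitted maximal effect; parasites grown with compound for 72 h before SYBR Green readout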
[20] = target: Ferritin light chain (Equus caballus) (UniProt P02791); test: qHTS Validation Assay for Identification of Novel General Anesthetics (AID 2323); conditions: horse apoferritin, anesthetic-site fluorescent probe displacement; series mostly up to 76.9 µM
Chain of Ferritin light chain (Equus caballus) (P02791 2-175 limits assumed): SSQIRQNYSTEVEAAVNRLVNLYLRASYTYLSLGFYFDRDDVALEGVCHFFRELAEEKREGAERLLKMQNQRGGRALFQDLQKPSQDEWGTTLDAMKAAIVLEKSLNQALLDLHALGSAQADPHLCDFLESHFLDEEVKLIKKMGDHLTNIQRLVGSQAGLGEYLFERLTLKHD
Procedure, shortened: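 Competitive displacement of the profluorescent anesthetic 1-AMA (50% saturated, PBS) from 10 uM apoferritin, 10 min, room temperature. Activity is normalized 380/535 nm fluorescence; concentration-response fitted with a four-parameter Hill equation.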

[21] = target: ATP-dependent DNA helicase Q1 (Homo sapiens) (UniProt P46063); test: qHTS Validation Assay for Inhibitors of RecQ-Like Dna Helicase 1 (RECQ1) (AID 2353); conditions: recombinant RECQ1 helicase DNA unwinding assay; series mostly up to 25.6 µM
Procedure, shortened: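 50 nM RECQ1T1 preincubated 15 min with compound in Tris pH 8.0 buffer with MgCl2, DTT, Tween-20 and 2.5 ug/ml poly(dI-dC); started with 200 nM TAMRA/BHQ-2 forked duplex and 2 mM ATP. Unwinding read as fluorescence (525/598 nm), two reads 2 h apart.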

[22] = Validation screen for inhibitors of Lassa infection (AID 463096; calls by dose curve); conditions: Lassa virus infection, cell-based; series mostly up to 46.1 µM
[23] = Quantitative high throughput screen for delayed death inhibitors of the malarial parasite plastid, 96 hour incubation (AID 488745); conditions: Plasmodium falciparum growth; series mostly up to 28.7 µM; further: nearly all actives have a fitted effect of over 70% in size
Procedure, shortened: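 Luciferase-expressing P. falciparum in erythrocytes (2% hematocrit, 0.1% parasitemia) incubated with compound for 96 h at 37 C, 5% CO2, in RPMI 1640 with 0.5% Albumax. Growth inhibition read as decreased luminescence.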

[24] = Quantitative high throughput screen for delayed death inhibitors of the malarial parasite plastid, 48 hour incubation (AID 488752); conditions: Plasmodium falciparum growth; series mostly up to 28.7 µM; further: nearly all actives have a fitted effect of over 65% in size
Procedure, shortened: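 Erythrocytes infected with firefly luciferase-expressing P. falciparum (2% hematocrit, 0.1% parasitemia) cultured with compound for 48 h at 37 C, 5% CO2, in RPMI 1640/0.5% Albumax. Growth inhibition read as loss of luminescence.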

[25] = target: M-phase phosphoprotein 8 (Homo sapiens) (UniProt Q99549); test: qHTS Validation Assay for Inhibitors for MPP8 Chromodomain Interactions with Methylated Histone Tails (AID 488949); conditions: AlphaScreen MPP8 binding to H3K9me3 peptide; series mostly up to 114 µM;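 further: AlphaScreen signal from MPP8 chromodomain bound to biotinylated H3K9me3 peptide; top concentration of the series differs between compounds; nearly all actives have a fitted effect of over 55% in size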
Procedure, shortened: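 AlphaScreen proximity signal from streptavidin donor and Ni-chelate acceptor beads (10 ug/mL each) reported binding of MPP8 to trimethyl-K9 H3(1-18) peptide, both at 50 nM. The complex formed 30 min before a 30 min compound exposure at room temperature, in PBS pH 7.4.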

[26] = target: Transient receptor potential cation channel subfamily V member 1 (Homo sapiens) (UniProt Q8NER1); test: HTS Assay for Compounds that Act as Enhancers of the Vanilloid Receptor 1 (AID 488979); conditions: TRPV1-expressing cells, enhancer of channel activity; series mostly up to 41.7 µM
Chain of Transient receptor potential cation channel subfamily V member 1 (Homo sapiens) (Q8NER1 whole entry, looked up): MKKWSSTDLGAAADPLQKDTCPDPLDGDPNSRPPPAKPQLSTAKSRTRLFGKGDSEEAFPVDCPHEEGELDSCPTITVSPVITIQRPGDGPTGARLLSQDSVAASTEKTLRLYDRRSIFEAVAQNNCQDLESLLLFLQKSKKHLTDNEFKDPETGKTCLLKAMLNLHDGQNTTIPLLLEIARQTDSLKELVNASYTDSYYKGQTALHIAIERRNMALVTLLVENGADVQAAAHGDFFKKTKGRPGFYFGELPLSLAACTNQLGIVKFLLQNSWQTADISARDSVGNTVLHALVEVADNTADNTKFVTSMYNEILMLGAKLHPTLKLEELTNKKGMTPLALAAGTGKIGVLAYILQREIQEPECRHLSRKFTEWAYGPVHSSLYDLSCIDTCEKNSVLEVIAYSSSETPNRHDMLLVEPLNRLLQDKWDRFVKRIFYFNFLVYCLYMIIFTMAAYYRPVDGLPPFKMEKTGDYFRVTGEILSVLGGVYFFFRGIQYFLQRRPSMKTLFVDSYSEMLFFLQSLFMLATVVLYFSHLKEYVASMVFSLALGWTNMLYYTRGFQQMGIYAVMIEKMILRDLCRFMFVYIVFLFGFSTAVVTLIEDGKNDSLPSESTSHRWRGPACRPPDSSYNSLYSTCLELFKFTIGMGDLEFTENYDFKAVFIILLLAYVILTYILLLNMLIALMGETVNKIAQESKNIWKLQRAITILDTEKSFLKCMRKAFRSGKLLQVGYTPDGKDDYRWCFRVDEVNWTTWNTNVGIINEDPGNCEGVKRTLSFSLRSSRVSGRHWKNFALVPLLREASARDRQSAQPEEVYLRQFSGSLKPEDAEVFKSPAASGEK
Procedure, shortened: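 TRPV1 cells loaded with Fluo-8 calcium dye; compound added and Ca2+ signal (ex 480/em 520 nm) followed 3 min, then capsaicin at EC20 added and read 2 more min to detect enhancement.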

[27] = target: Thyrotropin receptor (Homo sapiens) (UniProt P16473); test: qHTS Assay for Antagonists of the Thyroid Stimulating Hormone Receptor (AID 488980); conditions: TSHR-expressing cells, cAMP antagonist read-out; series mostly up to 57.5 µM
Chain of Thyrotropin receptor (Homo sapiens) (P16473 whole entry, looked up): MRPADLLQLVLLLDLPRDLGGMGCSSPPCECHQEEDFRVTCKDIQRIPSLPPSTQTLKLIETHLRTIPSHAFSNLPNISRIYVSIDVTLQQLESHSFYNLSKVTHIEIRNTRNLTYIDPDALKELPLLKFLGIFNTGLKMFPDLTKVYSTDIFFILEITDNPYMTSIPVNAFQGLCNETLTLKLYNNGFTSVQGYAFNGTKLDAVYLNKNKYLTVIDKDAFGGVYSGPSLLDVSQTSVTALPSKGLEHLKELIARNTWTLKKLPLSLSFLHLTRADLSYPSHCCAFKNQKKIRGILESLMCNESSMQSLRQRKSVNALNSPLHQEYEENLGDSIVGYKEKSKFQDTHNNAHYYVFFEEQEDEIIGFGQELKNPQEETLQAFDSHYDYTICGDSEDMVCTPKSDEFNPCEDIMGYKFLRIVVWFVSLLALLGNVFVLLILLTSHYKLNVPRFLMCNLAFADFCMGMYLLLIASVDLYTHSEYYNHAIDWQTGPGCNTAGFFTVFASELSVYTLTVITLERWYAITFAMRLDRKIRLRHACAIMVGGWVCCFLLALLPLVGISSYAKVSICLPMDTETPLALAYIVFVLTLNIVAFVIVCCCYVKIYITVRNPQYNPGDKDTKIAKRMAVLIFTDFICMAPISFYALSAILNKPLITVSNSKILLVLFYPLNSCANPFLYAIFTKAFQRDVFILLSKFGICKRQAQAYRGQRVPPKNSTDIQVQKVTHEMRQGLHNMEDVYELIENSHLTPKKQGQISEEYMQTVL
Procedure, shortened: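 Inhibition of cAMP raised by EC80 TSH (4 nM final) was read by HTRF, with lysate cAMP competing against cAMP-d2 for cryptate antibody after 30 min at room temperature. The cells were transfected HEK293 held in phosphodiesterase inhibitor RO 20-1724 at 70 uM.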

[28] = target: Thyrotropin-releasing hormone receptor (Homo sapiens) (UniProt P34981); test: qHTS for Small Molecule Agonists and Allosteric Enhancers of Human TRH Receptor: Validation Screen for Agonists (AID 493127;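 active means calcium activation more than 3 SD above the typical response in the agonist read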); conditions: TRH receptor agonist cell assay; at 2 µM; active compounds read high
Procedure, shortened: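 TRHR cells loaded with fluo-8 calcium dye; FDSS kinetic fluorescence (Ex 480/Em 530) read at 1 s/cycle after 23 nL compound addition. Agonist-mode calcium response recorded before the 10 nM TRH (EC20) addition.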

[29] = Validation screen for small molecules that induce DNA re-replication in SW480 colon adenocarcinoma cells (AID 504364); conditions: DNA re-replication phenotype (high-content imaging); series mostly up to 46.1 µM
Procedure, shortened: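 SW480 cells (250/well) exposed 48 h at 37 C, 5% CO2, then Hoechst-stained 40 min. Nuclear DNA content imaged by fluorescence scanning (405 nm excitation, 500-530 nm emission); re-replication scored as increased nuclei with elevated intensity.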

[30] = target: Voltage-gated inwardly rectifying potassium channel KCNH2 (Homo sapiens) (UniProt Q12809); test: qHTS Assay for Small Molecule Inhibitors of the Human hERG Channel Activity (AID 588834); conditions: U2OS BacMam hERG, FluxOR thallium flux fluorescence; series mostly up to 92.2 µM;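 further: top concentration of the series differs between compounds; lower thallium flux fluorescence means stronger hERG block; nearly all actives have a fitted effect of over 50% in size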
Procedure, shortened: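 Kinetic FDSS fluorescence; U2OS + hERG BacMam (~100 virus particles/cell); FluxOR Tl+ flux; ~10 min cpd; AC50 (Hill).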

[31] = Primary qHTS for small molecule stabilizers of the endoplasmic reticulum resident proteome: Secreted ER Calcium Modulated Protein (SERCaMP) assay (AID 1508630); conditions: SH-SY5Y GLuc-SERCaMP (Gaussia luciferase released on ER calcium loss) secretion, thapsigargin, luminescence; series mostly up to 38.4 µM
Procedure, shortened: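 GLuc-SERCaMP-expressing SH-SY5Y cells, pretreated 16 h with compound, are challenged with thapsigargin to empty ER calcium stores; after 4 h, coelenterazine is added directly to the medium and luminescence is imaged.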

## CCc1c(C(=O)OC)ncc2[nH]c3cc(OC)c(OC)cc3c12
[1]
  Potency: > 46 µM
[2]
  Potency: > 46 µM
[3]
  outcome: inactive
[4]
  Potency: inactive
[5]
  outcome: inactive
[6]
  Potency: inactive
[7]
  Potency: 5.62 µM (active)
[8]
  outcome: inactive
[9]
  Potency: inactive
[10]
  outcome: inactive
[11]
  outcome: inactive
[12]
  outcome: inactive
[13]
  Potency: 6.31 µM (active)
[14]
  Potency: 7.94 µM (active)
[15]
  Potency: 12.6 µM (active)
[16]
  Potency: 12.6 µM (active)
[17]
  Potency: inactive
[18]
  Potency: 7.94 µM (active)
[19]
  Potency: 10 µM (active)
[20]
  Potency: inactive
[21]
  outcome: inactive
[22]
  Potency: inactive
[23]
  Potency: inactive
[24]
  Potency: inactive
[25]
  Potency: inactive
[26]
  outcome: inactive
[27]
  outcome: inactive
[28]
  activation: 0.312%
[29]
  outcome: inactive
[30]
  Potency: inactive
[31]
  outcome: inactive
